Columns and labels:
Test in all cases: DAPPL (digital affinity profiling via proximity ligation, sequencing); 10 mM Tris-HCl pH 7.5, 50 mM NaCl, 1 mM DTT, 4% glycerol, room temperature, 30 min; GST-TFs on glutathione beads, 16-mer random dsDNA library, 0.1% formaldehyde crosslink after washing; high values mean tight binding
Conditions in all cases: protein: recombinant; tags: N-terminal GST; dsDNA, one strand shown
[1] = molecular target: T1, ELK1 (Homo sapiens, UniProt P19419 1-428)
T1 sequence: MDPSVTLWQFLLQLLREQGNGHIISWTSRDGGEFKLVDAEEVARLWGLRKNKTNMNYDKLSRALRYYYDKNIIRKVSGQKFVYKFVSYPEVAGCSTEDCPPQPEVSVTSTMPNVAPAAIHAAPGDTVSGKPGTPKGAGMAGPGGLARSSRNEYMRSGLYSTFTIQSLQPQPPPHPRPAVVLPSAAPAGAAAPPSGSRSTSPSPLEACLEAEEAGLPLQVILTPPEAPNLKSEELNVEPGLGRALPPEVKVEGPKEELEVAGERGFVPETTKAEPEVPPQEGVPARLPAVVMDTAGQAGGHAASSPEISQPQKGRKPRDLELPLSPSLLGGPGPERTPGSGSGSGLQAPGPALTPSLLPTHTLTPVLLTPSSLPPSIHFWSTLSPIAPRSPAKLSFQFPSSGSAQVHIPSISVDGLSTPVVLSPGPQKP
Procedure, shortened: (§1)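 GST fusions of human transcription factors were expressed in yeast and captured with glutathione beads. Once given DNA barcodes and pooled alongside a tag-only sample, they were incubated for 30 min at room temperature with 200 nmole of a random double-stranded 16-mer DNA library in Tris/NaCl/DTT/glycerol buffer, then washed, crosslinked (0.1% formaldehyde), proximity-ligated, PCR-amplified and sequenced on an Illumina NextSeq500. The binding signal of each hexamer is its read frequency for a factor divided by its frequency for the tag-only sample.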

[2] = molecular target: T2, GABPA (Homo sapiens, UniProt Q06546 1-454)
T2 sequence: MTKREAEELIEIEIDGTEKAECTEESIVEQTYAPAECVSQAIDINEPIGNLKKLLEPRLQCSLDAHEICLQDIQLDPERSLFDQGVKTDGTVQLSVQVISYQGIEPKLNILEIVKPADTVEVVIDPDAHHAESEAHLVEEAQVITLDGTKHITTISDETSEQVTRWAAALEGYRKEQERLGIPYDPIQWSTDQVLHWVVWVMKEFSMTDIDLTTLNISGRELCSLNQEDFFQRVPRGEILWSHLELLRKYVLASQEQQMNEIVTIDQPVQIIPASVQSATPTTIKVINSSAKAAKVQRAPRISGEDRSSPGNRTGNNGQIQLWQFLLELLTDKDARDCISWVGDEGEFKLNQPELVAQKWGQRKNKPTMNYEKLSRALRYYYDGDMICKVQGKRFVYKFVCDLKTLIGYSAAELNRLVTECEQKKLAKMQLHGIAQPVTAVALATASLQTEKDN
Procedure, shortened: as §1

[3] = molecular target: T3, ERG (Homo sapiens, UniProt P11308 1-479)
T3 sequence: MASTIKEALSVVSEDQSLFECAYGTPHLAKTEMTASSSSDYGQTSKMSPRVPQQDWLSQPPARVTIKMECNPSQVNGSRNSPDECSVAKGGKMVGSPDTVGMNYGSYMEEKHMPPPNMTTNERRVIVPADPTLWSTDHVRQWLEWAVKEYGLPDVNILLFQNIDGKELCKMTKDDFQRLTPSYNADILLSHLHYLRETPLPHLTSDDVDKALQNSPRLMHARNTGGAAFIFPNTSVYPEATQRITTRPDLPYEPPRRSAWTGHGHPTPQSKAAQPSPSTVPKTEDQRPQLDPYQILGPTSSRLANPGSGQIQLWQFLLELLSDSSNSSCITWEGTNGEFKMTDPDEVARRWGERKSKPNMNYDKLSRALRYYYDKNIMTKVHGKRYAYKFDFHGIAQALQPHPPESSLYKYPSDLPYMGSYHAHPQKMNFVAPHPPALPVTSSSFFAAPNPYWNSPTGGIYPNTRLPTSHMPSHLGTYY
Procedure, shortened: as §1

[4] = molecular target: ELF1 (Homo sapiens, UniProt P32519 1-619)
Procedure, shortened: as §1

[5] = molecular target: T4, ELK3 (Homo sapiens, UniProt P41970 1-407)
T4 sequence: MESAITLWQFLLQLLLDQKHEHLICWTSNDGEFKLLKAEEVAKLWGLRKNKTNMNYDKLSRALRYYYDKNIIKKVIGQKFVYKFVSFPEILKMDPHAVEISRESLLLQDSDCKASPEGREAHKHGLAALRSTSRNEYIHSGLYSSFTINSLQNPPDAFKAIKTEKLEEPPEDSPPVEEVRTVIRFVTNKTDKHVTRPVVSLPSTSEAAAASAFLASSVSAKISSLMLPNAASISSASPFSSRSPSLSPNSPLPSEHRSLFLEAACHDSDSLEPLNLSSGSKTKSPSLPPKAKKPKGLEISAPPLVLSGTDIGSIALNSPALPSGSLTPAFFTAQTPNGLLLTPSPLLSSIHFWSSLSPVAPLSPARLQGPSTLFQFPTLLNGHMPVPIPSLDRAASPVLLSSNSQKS
Procedure, shortened: as §1

[6] = molecular target: T5, SPIC (Homo sapiens, UniProt Q8N5J4 1-248)
T5 sequence: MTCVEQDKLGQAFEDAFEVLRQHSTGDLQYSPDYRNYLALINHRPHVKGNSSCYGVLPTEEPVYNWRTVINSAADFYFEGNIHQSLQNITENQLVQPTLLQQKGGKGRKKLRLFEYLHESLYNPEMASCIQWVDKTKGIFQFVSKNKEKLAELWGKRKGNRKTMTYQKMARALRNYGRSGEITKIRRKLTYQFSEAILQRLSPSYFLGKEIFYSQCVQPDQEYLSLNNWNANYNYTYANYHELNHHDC
Procedure, shortened: as §1

[7] = molecular target: ELF4 (Homo sapiens, UniProt Q99607 1-663)
Procedure, shortened: as §1

[8] = molecular target: T6, ELF3 (Homo sapiens, UniProt P78545 1-371)
T6 sequence: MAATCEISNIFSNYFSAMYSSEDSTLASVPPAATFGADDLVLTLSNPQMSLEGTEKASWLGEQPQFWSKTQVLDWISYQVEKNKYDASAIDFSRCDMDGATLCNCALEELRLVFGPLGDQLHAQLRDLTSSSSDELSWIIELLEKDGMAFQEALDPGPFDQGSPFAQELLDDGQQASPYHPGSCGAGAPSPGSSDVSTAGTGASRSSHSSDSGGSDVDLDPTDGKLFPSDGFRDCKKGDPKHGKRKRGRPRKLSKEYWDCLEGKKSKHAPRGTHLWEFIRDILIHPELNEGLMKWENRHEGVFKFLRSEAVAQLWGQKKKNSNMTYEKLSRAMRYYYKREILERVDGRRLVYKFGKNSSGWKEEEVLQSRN
Procedure, shortened: as §1

[9] = molecular target: T7, ERF (Homo sapiens, UniProt P50548 1-548)
T7 sequence: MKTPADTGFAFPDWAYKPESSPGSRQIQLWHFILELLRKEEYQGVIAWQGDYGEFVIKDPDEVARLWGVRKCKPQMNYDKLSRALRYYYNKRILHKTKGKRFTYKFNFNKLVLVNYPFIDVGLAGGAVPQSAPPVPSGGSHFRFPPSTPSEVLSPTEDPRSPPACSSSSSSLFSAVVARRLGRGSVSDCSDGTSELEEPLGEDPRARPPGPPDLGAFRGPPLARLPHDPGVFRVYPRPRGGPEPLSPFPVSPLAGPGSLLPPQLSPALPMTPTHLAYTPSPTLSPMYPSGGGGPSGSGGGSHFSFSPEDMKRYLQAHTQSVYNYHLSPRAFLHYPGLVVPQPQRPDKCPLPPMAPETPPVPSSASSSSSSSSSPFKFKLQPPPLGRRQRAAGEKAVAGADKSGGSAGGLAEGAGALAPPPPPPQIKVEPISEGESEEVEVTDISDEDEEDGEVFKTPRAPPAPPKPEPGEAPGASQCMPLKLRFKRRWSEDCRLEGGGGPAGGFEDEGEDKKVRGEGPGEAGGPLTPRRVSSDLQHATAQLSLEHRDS
Procedure, shortened: as §1

[10] = molecular target: T8, ETV3L (Homo sapiens, UniProt Q6ZN32 1-361)
T8 sequence: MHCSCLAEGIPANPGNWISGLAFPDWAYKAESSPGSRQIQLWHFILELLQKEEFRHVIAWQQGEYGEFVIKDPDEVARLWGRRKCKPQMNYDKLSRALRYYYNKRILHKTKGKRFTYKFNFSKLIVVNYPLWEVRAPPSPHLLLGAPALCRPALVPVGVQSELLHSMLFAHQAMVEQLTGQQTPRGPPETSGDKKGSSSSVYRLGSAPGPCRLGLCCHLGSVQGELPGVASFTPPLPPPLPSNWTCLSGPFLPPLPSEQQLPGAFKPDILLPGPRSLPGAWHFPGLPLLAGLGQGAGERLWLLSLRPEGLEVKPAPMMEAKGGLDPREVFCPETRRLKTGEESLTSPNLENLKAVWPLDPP
Procedure, shortened: as §1

[11] = molecular target: T9, ETS2 (Homo sapiens, UniProt P15036 1-469)
T9 sequence: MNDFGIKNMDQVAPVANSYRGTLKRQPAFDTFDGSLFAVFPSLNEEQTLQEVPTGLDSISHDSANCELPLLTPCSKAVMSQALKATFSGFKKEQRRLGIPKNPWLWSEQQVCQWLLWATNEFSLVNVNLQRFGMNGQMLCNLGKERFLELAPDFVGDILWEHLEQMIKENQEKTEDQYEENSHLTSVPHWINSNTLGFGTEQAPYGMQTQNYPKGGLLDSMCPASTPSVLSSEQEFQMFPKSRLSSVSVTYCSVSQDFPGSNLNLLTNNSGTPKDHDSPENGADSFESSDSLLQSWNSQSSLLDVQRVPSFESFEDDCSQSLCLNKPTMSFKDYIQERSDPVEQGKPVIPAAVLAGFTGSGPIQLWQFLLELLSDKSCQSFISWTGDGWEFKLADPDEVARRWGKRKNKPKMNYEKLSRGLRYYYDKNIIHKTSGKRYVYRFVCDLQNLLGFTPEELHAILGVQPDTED
Procedure, shortened: as §1

[12] = molecular target: T10, SPDEF (Homo sapiens, UniProt O95238 1-335)
T10 sequence: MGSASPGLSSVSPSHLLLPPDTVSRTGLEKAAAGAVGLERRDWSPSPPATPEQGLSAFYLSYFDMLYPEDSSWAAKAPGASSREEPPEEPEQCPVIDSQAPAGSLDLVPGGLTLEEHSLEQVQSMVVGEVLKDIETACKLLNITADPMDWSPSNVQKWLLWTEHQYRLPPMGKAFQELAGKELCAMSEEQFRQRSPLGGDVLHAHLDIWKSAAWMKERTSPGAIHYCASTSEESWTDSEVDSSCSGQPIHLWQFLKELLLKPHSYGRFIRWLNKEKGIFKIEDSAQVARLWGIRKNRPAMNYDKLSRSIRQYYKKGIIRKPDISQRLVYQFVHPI
Procedure, shortened: as §1

[13] = molecular target: T11, ETV7 (Homo sapiens, UniProt Q9Y603 1-341)
T11 sequence: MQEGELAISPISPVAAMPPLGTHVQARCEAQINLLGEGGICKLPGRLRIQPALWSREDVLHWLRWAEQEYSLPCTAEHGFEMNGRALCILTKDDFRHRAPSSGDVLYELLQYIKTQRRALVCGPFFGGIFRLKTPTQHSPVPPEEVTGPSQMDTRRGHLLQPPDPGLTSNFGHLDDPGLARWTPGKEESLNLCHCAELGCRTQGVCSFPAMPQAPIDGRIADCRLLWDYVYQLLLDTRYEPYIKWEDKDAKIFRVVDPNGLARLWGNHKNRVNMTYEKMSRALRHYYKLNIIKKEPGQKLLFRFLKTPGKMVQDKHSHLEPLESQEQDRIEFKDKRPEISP
Procedure, shortened: as §1

[14] = molecular target: T12, ETV3 (Homo sapiens, UniProt P41162-2 1-143)
T12 sequence: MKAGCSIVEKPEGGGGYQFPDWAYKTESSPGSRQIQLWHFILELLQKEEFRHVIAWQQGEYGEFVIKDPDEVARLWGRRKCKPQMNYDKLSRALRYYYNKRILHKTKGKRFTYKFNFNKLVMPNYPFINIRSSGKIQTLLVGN
Procedure, shortened: as §1

[15] = molecular target: ETV6 (Homo sapiens, UniProt P41212 1-452)
Procedure, shortened: as §1

[16] = molecular target: SPIB (Homo sapiens, UniProt Q01892 1-262)
Procedure, shortened: as §1

[17] = molecular target: ETV1 (Homo sapiens, UniProt P50549 1-477)
Procedure, shortened: as §1

Sequence of ELF1 (P32519 whole entry): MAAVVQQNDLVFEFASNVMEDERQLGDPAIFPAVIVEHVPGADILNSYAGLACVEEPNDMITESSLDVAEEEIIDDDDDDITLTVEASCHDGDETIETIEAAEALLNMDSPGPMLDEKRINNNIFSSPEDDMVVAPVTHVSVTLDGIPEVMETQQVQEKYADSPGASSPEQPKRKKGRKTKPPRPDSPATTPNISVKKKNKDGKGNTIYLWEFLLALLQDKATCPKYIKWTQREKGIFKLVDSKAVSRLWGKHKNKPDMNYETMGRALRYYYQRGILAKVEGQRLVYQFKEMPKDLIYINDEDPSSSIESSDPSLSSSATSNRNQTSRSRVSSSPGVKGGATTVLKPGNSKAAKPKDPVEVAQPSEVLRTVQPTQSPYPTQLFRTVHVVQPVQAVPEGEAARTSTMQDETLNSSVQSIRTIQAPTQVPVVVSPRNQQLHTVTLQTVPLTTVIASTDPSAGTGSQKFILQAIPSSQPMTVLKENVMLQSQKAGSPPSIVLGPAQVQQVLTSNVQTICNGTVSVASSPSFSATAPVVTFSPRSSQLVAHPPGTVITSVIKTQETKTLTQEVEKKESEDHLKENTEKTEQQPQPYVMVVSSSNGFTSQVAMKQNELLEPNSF
Sequence of ETV6 (P41212 whole entry): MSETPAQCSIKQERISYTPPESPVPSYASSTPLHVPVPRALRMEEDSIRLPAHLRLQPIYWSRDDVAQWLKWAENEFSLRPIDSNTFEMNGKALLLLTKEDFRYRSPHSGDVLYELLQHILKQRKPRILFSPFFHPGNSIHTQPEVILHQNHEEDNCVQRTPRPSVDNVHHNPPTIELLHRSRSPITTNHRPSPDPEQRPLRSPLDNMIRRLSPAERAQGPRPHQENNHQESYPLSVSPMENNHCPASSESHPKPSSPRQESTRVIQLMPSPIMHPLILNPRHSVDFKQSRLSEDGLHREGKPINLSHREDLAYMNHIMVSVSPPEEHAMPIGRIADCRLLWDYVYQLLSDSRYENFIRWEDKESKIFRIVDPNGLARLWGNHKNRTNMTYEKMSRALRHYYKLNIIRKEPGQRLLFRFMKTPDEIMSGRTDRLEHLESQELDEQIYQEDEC
Sequence of ELF4 (Q99607 whole entry): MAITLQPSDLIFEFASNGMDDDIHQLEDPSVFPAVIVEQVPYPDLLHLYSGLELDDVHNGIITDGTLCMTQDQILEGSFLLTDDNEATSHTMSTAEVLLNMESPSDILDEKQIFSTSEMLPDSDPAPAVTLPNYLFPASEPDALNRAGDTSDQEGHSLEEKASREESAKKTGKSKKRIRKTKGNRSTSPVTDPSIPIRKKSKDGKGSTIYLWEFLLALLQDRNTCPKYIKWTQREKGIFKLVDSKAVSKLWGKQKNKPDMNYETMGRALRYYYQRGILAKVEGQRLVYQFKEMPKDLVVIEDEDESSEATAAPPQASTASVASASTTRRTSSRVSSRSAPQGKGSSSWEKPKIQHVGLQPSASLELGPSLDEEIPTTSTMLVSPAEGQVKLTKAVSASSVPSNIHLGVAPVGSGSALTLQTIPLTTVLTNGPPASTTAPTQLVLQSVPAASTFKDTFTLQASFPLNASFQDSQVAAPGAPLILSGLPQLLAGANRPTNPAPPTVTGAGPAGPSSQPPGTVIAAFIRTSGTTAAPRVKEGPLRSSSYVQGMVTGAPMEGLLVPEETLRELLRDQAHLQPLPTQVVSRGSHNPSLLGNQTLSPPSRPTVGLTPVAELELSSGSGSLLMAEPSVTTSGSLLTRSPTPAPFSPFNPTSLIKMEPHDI
Sequence of SPIB (Q01892 whole entry): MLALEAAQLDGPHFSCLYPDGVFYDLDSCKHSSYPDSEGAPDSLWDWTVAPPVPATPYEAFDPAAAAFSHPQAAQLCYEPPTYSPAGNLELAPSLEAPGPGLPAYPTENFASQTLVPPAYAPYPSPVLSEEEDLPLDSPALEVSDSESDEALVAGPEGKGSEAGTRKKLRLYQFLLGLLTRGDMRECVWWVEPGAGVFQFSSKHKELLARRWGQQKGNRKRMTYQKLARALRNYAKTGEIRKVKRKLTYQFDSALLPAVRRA
Sequence of ETV1 (P50549 whole entry): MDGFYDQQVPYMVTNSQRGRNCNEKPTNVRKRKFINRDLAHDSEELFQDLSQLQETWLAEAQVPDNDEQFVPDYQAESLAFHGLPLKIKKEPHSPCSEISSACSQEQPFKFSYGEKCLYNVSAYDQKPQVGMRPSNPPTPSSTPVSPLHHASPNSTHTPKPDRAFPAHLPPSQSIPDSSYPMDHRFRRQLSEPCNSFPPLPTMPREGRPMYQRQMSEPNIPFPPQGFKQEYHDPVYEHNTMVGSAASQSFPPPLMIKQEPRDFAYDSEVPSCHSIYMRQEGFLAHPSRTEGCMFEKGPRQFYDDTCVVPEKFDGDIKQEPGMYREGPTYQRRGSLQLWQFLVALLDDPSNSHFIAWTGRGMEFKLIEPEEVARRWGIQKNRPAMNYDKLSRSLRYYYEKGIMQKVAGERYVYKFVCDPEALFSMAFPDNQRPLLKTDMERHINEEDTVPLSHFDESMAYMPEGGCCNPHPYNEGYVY

Sequence | binding signal [1] | binding signal [2] | binding signal [3] | binding signal [4] | binding signal [5] | binding signal [6] | binding signal [7] | binding signal [8] | binding signal [9] | binding signal [10] | binding signal [11] | binding signal [12] | binding signal [13] | binding signal [14] | binding signal [15] | binding signal [16] | binding signal [17]
CTAGAA | 1 fold enrichment (6-mer frequency, TF over GST control) | 1.05 fold enrichment (6-mer frequency, TF over GST control) | 1.05 fold enrichment (6-mer frequency, TF over GST control) | 1.04 fold enrichment (6-mer frequency, TF over GST control) | 1.09 fold enrichment (6-mer frequency, TF over GST control) | 1.03 fold enrichment (6-mer frequency, TF over GST control) | 1.05 fold enrichment (6-mer frequency, TF over GST control) | 1.03 fold enrichment (6-mer frequency, TF over GST control) | 1.28 fold enrichment (6-mer frequency, TF over GST control) | 1.03 fold enrichment (6-mer frequency, TF over GST control) | 1.02 fold enrichment (6-mer frequency, TF over GST control) | 1.01 fold enrichment (6-mer frequency, TF over GST control) | 1.02 fold enrichment (6-mer frequency, TF over GST control) | 1.01 fold enrichment (6-mer frequency, TF over GST control) | 1.04 fold enrichment (6-mer frequency, TF over GST control) |  | 
GATCAA |  | 1.16 fold enrichment (6-mer frequency, TF over GST control) |  | 1.04 fold enrichment (6-mer frequency, TF over GST control) | 1.09 fold enrichment (6-mer frequency, TF over GST control) | 1.05 fold enrichment (6-mer frequency, TF over GST control) |  |  | 1.02 fold enrichment (6-mer frequency, TF over GST control) | 1.1 fold enrichment (6-mer frequency, TF over GST control) | 1.04 fold enrichment (6-mer frequency, TF over GST control) | 1.05 fold enrichment (6-mer frequency, TF over GST control) |  | 1.01 fold enrichment (6-mer frequency, TF over GST control) | 1.07 fold enrichment (6-mer frequency, TF over GST control) | 1.03 fold enrichment (6-mer frequency, TF over GST control) | 1.04 fold enrichment (6-mer frequency, TF over GST control)
